Laboratory results reported in PubChem BioAssay (Tox21).
Inconclusive results are not listed. A call without a number means that no potency is given here. The source made the active and inactive calls. Calls come from the whole dose curve.

Test: p53 small molecule agonists, cell-based qHTS assay with human liver microsomes (AID 1963577)
Conditions: HCT-116 p53RE-bla with human liver microsomes, ratio, 16 h; series mostly up to 66 µM
Source text: National Center for Advancing Translational Sciences [NCATS]
Division of Preclinical Innovation [DPI]
U.S. Environmental Protection Agency [EPA]
National Institutes of Environmental Health Sciences [NIEHS]
National Toxicology Program [NTP]
U.S. Food and Drug Administration [FDA]
p53, a tumor suppressor protein, is activated following cellular insult, including DNA damage and other cellular stresses. The activation of p53 regulates cell fate by inducing DNA repair, cell cycle arrest, apoptosis, or cellular senescence. The activation of p53, therefore, is a good indicator of DNA damage and other cellular stresses. […] The activation of the reporter gene under culture conditions can be detected by fluorescence intensity.
Tox21 Assay Protocol Summary:
The p53RE-bla cells were dispensed at 4,000cells/3ul/well in 1536-well black-clear bottom plates. After the assay plates were incubated at 37 C, 5% CO2 incubator for 5 hours, 23 nL of compounds dissolved in DMSO, positive controls or DMSO only was transferred to the assay plate. Following compound addition, 3 uL of human liver microsomes (XenoTech, Kansas City, KS) at final concentration of 0.5 mg/mL and 1uL of Beta-Nicotinamide adenine dinucleotide 2-phosphate (NADPH) at final concentration of 0.5 mg/mL were transferred to the assay plate. The plates were incubated at 37 C for 16 hours. 1 uL of LiveBLAzer detection mixture was added to each well and the plates were incubated at room temperature in the dark for 2 h.
Potency is the fitted concentration of half-maximal effect.

| SMILES | Potency |
| --- | --- |
| OCC(O)CCl (stereo not given) | inactive |
| CON(C)C(=O)Nc1ccc(Cl)cc1 | inactive |
| CCNc1nc(NC(C)(C)C)nc(SC)n1 | inactive |
| CCNc1nc(NC(C)C)nc(OC)n1 | inactive |
| O=[N+]([O-])c1ccc(Cl)cc1 | inactive |
| NCc1cccnc1 | inactive |
| FC(F)(F)c1ccc(Cl)cc1 | inactive |
| Nc1c(Cl)c(Cl)nc(C(=O)O)c1Cl | inactive |
| C=C(Cl)CCl | inactive |
| Nc1ccccc1C(=O)OCC(O)CO (stereo not given) | inactive |
| Nc1ccncc1 | inactive |
| C=CCOCC1CO1 (stereo not given) | inactive |
| CN(C)CCC#N | inactive |
| O=C1C(Cl)=C(Cl)C(=O)c2ccccc21 | inactive |
| c1ccc(NNc2ccccc2)cc1 | inactive |
| CC(C)(C)C(O)(CCc1ccc(Cl)cc1)Cn1cncn1 (stereo not given) | inactive |
| CCNc1nc(Cl)nc(NC(C)(C)C#N)n1 | inactive |
| O=C(CBr)c1ccc(O)cc1 | inactive |
| CS(=O)(=O)Cl | inactive |
| Cc1cc(N=Nc2ccccc2C)ccc1N | inactive |

| SMILES | Potency |
| --- | --- |
| CNC(=O)NC(O)C(Cl)(Cl)Cl (stereo not given) | inactive |
| Cc1cccc(N)c1 | inactive |
| O=S(=O)(c1ccc(Cl)cc1)c1cc(Cl)c(Cl)cc1Cl | inactive |
| Clc1ccc(Cl)cc1 | inactive |
| O=C(O)c1nn(Cc2ccc(Cl)cc2Cl)c2ccccc12 | inactive |
| C[C@]12CC[C@H]3[C@@H](CCC4=CC(=O)CC[C@@H]43)[C@@H]1CC[C@@H]2O | inactive |
| Brc1ccc(Oc2ccccc2)cc1 | inactive |
| CNC(=S)S | inactive |
| CC(C)C(C)(N)C#N (stereo not given) | inactive |
| CCC[CH2][Sn]([Cl])([Cl])[CH2]CCC | inactive |
| c1ccc2c(c1)CCCC2 | inactive |
| CCOc1ccc(N)cc1 | inactive |
| CC(C)(O)C#N | inactive |
| BrCC(Br)c1ccccc1 (stereo not given) | inactive |
| CCCCOCCOP(=O)(OCCOCCCC)OCCOCCCC | inactive |
| N#CSCSC#N | inactive |
| OCC1CO1 (stereo not given) | inactive |
| CCC(=O)C(CC(C)N(C)C)(c1ccccc1)c1ccccc1 (stereo not given) | inactive |
| CC(Br)C(=O)O (stereo not given) | inactive |
| COP(=S)(OC)Oc1ccc(S(=O)(=O)N(C)C)cc1 | 1290 nM (active) |
